A short description of test [1]: binders of probe aFSTL3 on microarray, primary screen, stem cell growth factor project, biochemical, small-molecule microarray, fluorescence 635/667 (AID 1064).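 Also: measures binding of the biotinylated anti-FSTL3 antibody to printed compounds.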 As to conditions: higher = more signal.
Test [2] in a line: binders from COS7 lysate, DM2A8 probe, primary screen, torsin A project, cell lysate, small-molecule microarray, fluorescence 635/667 (AID 1065). The settings on record: higher = more signal, COS7 lysate expressing mutant human TOR1A.
Test [3] is described as follows: binders of probe aFGF2 on microarray, primary screen, stem cell growth factor project, biochemical, small-molecule microarray, fluorescence 635/667 (AID 1067).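 Also: measures binding of biotinylated aFGF2 protein to printed compounds on slides; z-score merges feature fluorescence and signal-to-noise across triplicate slides.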 The settings on record: higher = more signal.
A short description of test [4]: binders of probe aFGF10 on microarray, primary screen, stem cell growth factor project, biochemical, small-molecule microarray, fluorescence 635/667 (AID 1071).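 Also: score merges 667 nm spot intensity and signal to noise from triplicate slides.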 The settings on record: higher = more signal.
Test [5] has as its target Neurogenic locus notch homolog protein 2 (Homo sapiens) (UniProt Q04721). Nature of the test: Notch2 binders on small-molecule microarrays, primary screen, biochemical, small-molecule microarray, 635 nm fluorescence, stem cell growth factors (AID 1073). The settings on record: Notch2 binding, higher = more signal.
Test [6] concerns the target Pro-neuregulin-1, membrane-bound isoform (Homo sapiens) (UniProt Q02297). Nature of the test: NRG1 binders on small-molecule microarrays, primary screen, psychiatric disease protein project, biochemical, small-molecule microarray, fluorescence 635/667 (AID 1075).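 Also: score combines 667 nm spot fluorescence with signal to noise.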 As to conditions: NRG1 binding, 635 nm fluorescence, higher = more signal.
Test [7] relates to Neuregulin-1 EGF-like domain. Nature of the test: binders of neuregulin-1 EGF-like domain, primary screen, biochemical, small-molecule microarray, 635 nm fluorescence (AID 1081).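 Also: binding of the protein to compounds printed on small-molecule microarray slides.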 As to conditions: small-molecule microarray binding, higher = more signal.
A short description of test [8]: FRG1 promoter luciferase signal modulators, primary screen, FRG1 inhibition for FSHD, cell-based, C2C12 myotubes, firefly/Renilla luciferase, luminescence (AID 1084). The settings on record: higher = more signal, called active from +8 up or from −8 down.
Test [9] in a line: binders of probe aFST on microarray, primary screen, stem cell growth factor project, biochemical, small-molecule microarray, fluorescence 635/667 (AID 1086).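 Also: score merges 667 nm fluorescence with signal-to-noise of each printed compound spot.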 The settings on record: higher = more signal.
Test [10] is described as follows: binders of probe aHhip on microarray, primary screen, stem cell growth factor project, biochemical, small-molecule microarray, fluorescence 635/667 (AID 1087).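 Also: score merges spot fluorescence at 667nm with spot signal to noise ratio.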 The settings on record: higher = more signal.
The test system of test [11] is PRMT1 (protein arginine N-methyltransferase 1). The test can be described thus: PRMT1 binders on small-molecule microarrays, primary screen, biochemical, small-molecule microarray, 635 nm fluorescence (AID 1088).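 Also: binding of Prmt1 protein to compounds spotted on small-molecule microarray slides.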 The settings on record: small-molecule microarray binding, higher = more signal.
Test [12] is described as follows: yeast growth modulation, basal conditions, primary screen, YJM789 clinical isolate, OD600, 24 h (AID 1089).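 Also: growth of clinical yeast isolate S. cerevisiae YJM 789 seeded 1000 cells per well; test concentration not given here.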 The settings on record: S. cerevisiae YJM789 growth, higher = more signal, called active from +8 up or from −8 down.
Test [13] in a line: fission yeast growth modulation, primary screen, strain 972, OD600, 24 h, no modulator (AID 1090).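 Also: basal condition with compound alone and no growth modifier present; test concentration not given here.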 As to conditions: S. pombe 972 growth, higher = more signal, called active from +8 up or from −8 down.
Test [14] is described as follows: S. cerevisiae growth modulation with rapamycin, primary screen, strain BY4716, OD600, 96 h (AID 1091). Also: test concentration not given here. As to conditions: higher = more signal, called active from +8 up or from −8 down.
Test [15] deals with Torsin-1A-interacting protein 2 (Homo sapiens) (UniProt Q8NFQ8). The test can be described thus: LULL1 binders on small-molecule microarray, primary screen, cell lysate, human LULL1 lysate, 635/667 nm fluorescence (AID 1092).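 Also: probe is lysate of COS7 cells overexpressing human LULL1; score merges per-feature 667 nm fluorescence with signal-to-noise.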 As to conditions: hLULL1 lysate binding, 635 nm fluorescence, higher = more signal.
Torsin-1A-interacting protein 2 (Homo sapiens), sequence (Q8NFQ8 whole entry, looked up): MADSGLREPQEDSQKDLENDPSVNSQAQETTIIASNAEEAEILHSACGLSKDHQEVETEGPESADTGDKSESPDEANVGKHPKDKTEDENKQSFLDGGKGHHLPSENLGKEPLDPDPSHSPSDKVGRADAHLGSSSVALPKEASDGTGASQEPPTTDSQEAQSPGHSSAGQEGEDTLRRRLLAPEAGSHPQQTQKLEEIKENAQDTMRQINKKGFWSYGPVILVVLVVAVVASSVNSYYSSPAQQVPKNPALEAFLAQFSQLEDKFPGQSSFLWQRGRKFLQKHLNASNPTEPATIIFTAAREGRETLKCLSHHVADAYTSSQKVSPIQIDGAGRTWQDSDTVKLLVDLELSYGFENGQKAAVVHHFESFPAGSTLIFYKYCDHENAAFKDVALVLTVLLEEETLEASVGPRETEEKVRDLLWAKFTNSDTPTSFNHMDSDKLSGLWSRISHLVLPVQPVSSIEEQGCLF
Test [16] is described as follows: E. coli growth modulation, two-sided OD650, primary screen, E. coli filamentation project, strain DRC41, 24 h (AID 1093).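 Also: MC1000 strain lacking acrAB efflux and sulA so SOS filamentation is blocked; test concentration not given here.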 As to conditions: OD650, 24 h, higher = more signal, called active from +8 up or from −8 down.
A short description of test [17]: small-molecule microarray binders of probe aLefty2, primary screen, biochemical, biotinylated probe, 635/667 nm fluorescence (AID 1094).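 Also: score merges spot fluorescence near 667 nm with spot signal-to-noise ratio.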 The settings on record: higher = more signal.
The subject of test [18] is Noggin (protein binding on small-molecule microarray). Nature of the test: Noggin binders on small-molecule microarray, primary screen, biochemical, 635/667 nm fluorescence (AID 1095).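 Also: score merges 667 nm feature fluorescence with signal to noise over triplicate slides.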 As to conditions: 635 nm fluorescence, higher = more signal.
Test [19] concerns the target Neurogenic locus notch homolog protein 3 (Homo sapiens) (UniProt Q9UM47). Nature of the test: NOTCH3 binders on small-molecule microarray, primary screen, biochemical, 635/667 nm fluorescence (AID 1096). The settings on record: NOTCH3 binding, 635 nm fluorescence, higher = more signal.
Test [20] is described as follows: small-molecule microarray binders of probe aEGFR, primary screen, biochemical, biotinylated probe, 635/667 nm fluorescence (AID 1097).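 Also: probe is a biotinylated anti-EGFR antibody binding compounds printed on slides; score combines fluorescence near 667 nm and signal to noise of each spot.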 The settings on record: higher = more signal.

The source made the active and inactive calls.

Neurogenic locus notch homolog protein 2 (Homo sapiens), sequence (Q04721 whole entry, looked up, canonical isoform): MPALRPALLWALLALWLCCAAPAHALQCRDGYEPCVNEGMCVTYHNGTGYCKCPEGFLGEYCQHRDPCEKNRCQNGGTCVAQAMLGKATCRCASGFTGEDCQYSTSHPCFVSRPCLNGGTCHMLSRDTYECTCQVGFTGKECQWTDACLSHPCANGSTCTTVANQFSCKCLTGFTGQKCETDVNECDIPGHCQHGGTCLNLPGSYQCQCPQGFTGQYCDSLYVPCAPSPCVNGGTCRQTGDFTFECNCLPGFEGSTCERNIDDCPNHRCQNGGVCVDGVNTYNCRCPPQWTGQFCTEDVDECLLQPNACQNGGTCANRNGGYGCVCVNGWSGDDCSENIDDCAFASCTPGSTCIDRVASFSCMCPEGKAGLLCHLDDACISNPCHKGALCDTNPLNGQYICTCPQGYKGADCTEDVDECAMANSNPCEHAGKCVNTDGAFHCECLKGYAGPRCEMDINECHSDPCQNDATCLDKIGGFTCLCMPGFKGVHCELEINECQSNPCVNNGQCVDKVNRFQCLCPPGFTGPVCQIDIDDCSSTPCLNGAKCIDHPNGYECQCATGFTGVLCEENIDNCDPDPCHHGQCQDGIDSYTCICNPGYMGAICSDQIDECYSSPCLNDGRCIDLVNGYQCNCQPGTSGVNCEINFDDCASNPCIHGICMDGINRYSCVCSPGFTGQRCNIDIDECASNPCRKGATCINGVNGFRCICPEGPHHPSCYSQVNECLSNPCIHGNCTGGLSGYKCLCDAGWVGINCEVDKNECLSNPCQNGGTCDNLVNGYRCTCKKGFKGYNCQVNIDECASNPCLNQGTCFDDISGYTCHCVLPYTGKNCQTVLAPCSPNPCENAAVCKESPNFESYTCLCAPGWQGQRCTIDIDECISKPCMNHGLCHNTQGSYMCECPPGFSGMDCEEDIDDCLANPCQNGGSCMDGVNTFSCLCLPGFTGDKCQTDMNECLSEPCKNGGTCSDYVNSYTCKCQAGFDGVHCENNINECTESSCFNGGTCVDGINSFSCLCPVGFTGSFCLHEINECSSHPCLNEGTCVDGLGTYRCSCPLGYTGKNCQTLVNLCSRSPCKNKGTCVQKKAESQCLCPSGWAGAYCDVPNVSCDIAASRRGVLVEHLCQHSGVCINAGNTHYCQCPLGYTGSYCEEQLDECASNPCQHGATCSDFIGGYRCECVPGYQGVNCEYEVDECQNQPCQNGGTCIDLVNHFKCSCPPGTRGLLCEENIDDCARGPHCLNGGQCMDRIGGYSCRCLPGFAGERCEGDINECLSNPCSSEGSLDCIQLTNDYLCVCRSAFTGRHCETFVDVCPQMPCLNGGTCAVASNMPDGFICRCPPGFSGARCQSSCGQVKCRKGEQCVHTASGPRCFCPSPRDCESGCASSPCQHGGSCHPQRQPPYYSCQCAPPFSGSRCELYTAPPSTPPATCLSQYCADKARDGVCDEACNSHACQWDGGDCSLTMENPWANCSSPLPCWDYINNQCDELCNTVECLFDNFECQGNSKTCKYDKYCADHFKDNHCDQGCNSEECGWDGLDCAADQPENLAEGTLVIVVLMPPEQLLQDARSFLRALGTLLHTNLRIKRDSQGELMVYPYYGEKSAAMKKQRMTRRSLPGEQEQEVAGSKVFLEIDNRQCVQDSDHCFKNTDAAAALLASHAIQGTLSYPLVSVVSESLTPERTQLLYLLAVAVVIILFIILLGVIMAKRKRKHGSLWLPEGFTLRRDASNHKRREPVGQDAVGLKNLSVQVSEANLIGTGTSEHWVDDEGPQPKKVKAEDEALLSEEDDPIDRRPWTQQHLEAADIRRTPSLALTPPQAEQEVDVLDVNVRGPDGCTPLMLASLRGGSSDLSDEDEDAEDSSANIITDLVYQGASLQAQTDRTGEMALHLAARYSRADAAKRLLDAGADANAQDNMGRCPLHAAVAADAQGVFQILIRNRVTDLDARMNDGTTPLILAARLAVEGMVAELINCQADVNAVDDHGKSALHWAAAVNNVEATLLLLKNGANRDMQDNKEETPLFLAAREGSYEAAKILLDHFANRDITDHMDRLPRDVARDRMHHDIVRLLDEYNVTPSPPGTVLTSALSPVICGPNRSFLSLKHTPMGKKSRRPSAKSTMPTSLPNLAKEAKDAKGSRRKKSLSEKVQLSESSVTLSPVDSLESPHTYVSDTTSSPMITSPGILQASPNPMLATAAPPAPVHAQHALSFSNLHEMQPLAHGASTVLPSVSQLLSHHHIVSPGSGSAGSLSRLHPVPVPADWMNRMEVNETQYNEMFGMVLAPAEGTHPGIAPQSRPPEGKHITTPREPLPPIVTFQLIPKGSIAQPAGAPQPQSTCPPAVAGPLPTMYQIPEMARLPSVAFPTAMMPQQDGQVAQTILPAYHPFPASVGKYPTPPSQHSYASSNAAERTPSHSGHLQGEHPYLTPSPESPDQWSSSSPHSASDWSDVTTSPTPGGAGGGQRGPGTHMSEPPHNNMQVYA
Pro-neuregulin-1, membrane-bound isoform (Homo sapiens), sequence (Q02297 whole entry, looked up, the tested form may be a part, canonical isoform): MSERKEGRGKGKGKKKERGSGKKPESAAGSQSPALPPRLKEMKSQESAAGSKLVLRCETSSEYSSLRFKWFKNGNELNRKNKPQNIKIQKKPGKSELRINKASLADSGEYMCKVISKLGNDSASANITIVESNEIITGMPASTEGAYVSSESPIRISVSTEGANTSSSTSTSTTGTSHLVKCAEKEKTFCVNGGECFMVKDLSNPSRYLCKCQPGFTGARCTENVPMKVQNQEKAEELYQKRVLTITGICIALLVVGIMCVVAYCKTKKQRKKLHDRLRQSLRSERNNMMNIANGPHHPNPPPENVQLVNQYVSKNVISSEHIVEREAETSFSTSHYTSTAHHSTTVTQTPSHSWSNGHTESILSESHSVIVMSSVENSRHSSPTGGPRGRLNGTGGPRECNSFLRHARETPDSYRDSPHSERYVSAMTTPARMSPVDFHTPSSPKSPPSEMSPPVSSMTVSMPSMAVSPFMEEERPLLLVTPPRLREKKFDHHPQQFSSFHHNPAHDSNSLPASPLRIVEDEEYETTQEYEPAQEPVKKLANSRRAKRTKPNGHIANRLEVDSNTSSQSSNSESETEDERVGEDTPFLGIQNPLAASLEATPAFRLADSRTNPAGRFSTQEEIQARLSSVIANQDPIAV

Take `O=C1O[C@@H](c2ccccc2)[C@@H](c2ccccc2)N2[C@@H](c3ccc(OCCO)cc3)[C@]3(C(=O)Nc4ccc(C#CC5(O)CCCCCC5)cc43)[C@@H](C(=O)O)[C@H]12`: the composite z-score in test [1] is 0.0507; in test [2], 0.733; in test [3], -0.0579; in [4], 0.635; in test [5], 0.456; in [6], 1.24. The composite z-score in test [7] is 1.07; in [9] it was 0.193; in [10], 0.0176; in [11] it was 1.35; in test [15], 2.64; in test [17] it was -0.166. Besides, the composite z-score was 0.674 in test [18], 0.743 in test [19] and -0.0828 in test [20]. In addition, the z-score in test [8] was 0.259 (inactive); in test [12], 2.79 (inactive); in test [13], -0.256 (inactive); in [14] it was 0.757 (inactive); in test [16], 2.21 (inactive).
Regarding `C[N+](C)(C)CCCC[C@@H]1NC(=O)[C@H]2C[C@@H](C(=O)NCCCCCNC(=O)CS)[C@@H](c3cccc(OCCO)c3)N2C1=O`, the composite z-score was -0.121 in test [1]; 0.348 in test [2]; -0.102 in test [3]; 0.0107 in test [4]; -0.324 in test [5]; 1.5 in [6]. The composite z-score in test [7] was 0.785; in test [9] it was 0.0685; in [10] it was 0.0373; in [11], -0.248; in [15] it was 1.36; in [17] it was -0.152. Moreover, the composite z-score in test [18] is 0.378; in test [19], -0.36; in [20], -0.127. The z-score in test [8] is -0.474 (inactive); in [12], -0.802 (inactive); in test [13], -0.693 (inactive); in [14], -0.451 (inactive); in test [16], 0.469 (inactive).
Regarding `COCCOC(=O)N1C(=O)[C@@]2(c3cc(C#CCCO)ccc31)[C@H](c1ccccc1OCCO)N1[C@H](c3ccccc3)[C@H](c3ccccc3)OC(=O)[C@H]1[C@@H]2C(N)=O`, the composite z-score in [1] was -0.455; in test [2], -0.0702; in [3], -0.0723; in test [4], 0.758; in [5] it was 1.3; in test [6], 1.55. Also, the composite z-score in test [7] is 1.22; in [9] it was 0.806; in test [10], -0.0645; in test [11], 1.55; in [15], 3.08; in test [17], -0.123. Besides, the composite z-score in test [18] came out at 1.6; in test [19], 1.11; in test [20], 0.0111. Also, the z-score was -1.9 (inactive) in test [8]; 1.48 (inactive) in [12]; 0.142 (inactive) in test [13]; 2.99 (inactive) in test [14]; 2.16 (inactive) in test [16].
Consider `O=C1O[C@H](c2ccccc2)[C@H](c2ccccc2)N2[C@H]1[C@@H](C(=O)N1CCN(c3ncccn3)CC1)[C@]1(C(=O)Nc3ccc(C#CCCO)cc31)[C@H]2c1ccc(O)cc1`, for which the composite z-score in test [1] is -0.153; in test [2] it was -0.162; in test [3], 0.0033; in test [4], 0.597; in [5], 1.01; in test [6] it was 1.71. For the same compound, the composite z-score in [7] is 0.979; in [9], 0.0354; in test [10], 0.0373; in test [11] it was 0.738; in test [15], 2.92; in [17], -0.0784. The composite z-score in test [18] was 0.283; in test [19], 0.504; in [20], -0.004. Further, the z-score in [8] is 1.34 (inactive); in test [12], 0.515 (inactive); in test [13] it was -0.443 (inactive); in [14], 1.18 (inactive); in test [16], -0.778 (inactive).
For the compound `COC(=O)[C@@]1(Cc2ccc(OC)cc2)[C@H]2c3cc(C(=O)N4CCCC4)n(Cc4ccc(C(F)(F)F)nc4)c3C[C@H]2CN1C(=O)c1ccccc1`, the composite z-score in test [1] was 0.308; in test [2] it was 0.374; in test [3] it was -0.102; in test [4] it was 0.999; in test [5] it was 1.21; in test [6], 1.66. The composite z-score in test [7] was 1.24; in [9] it was -0.25; in [10], 0.388; in test [11], 0.0861; in test [15] it was 1.05; in test [17] it was 0.248. In addition, the composite z-score in [18] came out at 0.113; in [19], 0.269; in test [20], 0.131. In addition, the z-score in test [8] was 0.491 (inactive); in test [12], -0.361 (inactive); in [13], -0.138 (inactive); in test [14], -0.707 (inactive); in [16], -1.1 (inactive).

These data come from PubChem BioAssay.
